Laboratory results: PubChem BioAssay (Tox21)
Values without a mark were called inactive. Inconclusive results are not listed. A call without a number means that no potency is given here. The source made the active and inactive calls. Unless noted, calls come from the whole dose curve.

How the values were obtained:
[1] = Nuclear factor erythroid 2-related factor 2/antioxidant responsive element (Nrf2/ARE) small molecule agonists: luciferase reporter gene qHTS assay in human keratinocytes (AID 1919969); note: nearly all actives have a fitted effect of over 35% in size; note: potency is the fitted concentration of half-maximal effect
[2] = target: KiSS-1 receptor (Homo sapiens) (UniProt Q969F8); assay: Human kisspeptin (KISS1R) small molecule agonists, calcium flux assay in KISS1R-HEK293 cells (AID 1920064; active = well fitted activation curve with a large enough effect in the repeat runs)
KiSS-1 receptor (Homo sapiens), sequence (Q969F8 whole entry, looked up): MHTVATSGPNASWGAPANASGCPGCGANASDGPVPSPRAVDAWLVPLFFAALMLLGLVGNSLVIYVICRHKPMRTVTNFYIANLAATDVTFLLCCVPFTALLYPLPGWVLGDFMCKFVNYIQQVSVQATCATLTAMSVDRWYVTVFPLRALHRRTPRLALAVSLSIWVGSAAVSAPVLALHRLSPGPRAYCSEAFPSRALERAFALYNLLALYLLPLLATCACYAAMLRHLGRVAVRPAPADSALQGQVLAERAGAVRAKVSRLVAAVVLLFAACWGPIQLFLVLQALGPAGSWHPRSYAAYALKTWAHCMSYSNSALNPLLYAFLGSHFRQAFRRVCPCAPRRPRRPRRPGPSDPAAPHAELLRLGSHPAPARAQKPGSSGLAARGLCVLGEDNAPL
Outline: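 Cell line: HEK293, stable human KISS1R. Dye loading 1 h at 37 C after 18 h culture. Read: kinetic fluorescence, 480/540 nm, 3 min at 1 s intervals.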

[3] = G protein-coupled receptor (GPCR) small molecule agonists, calcium flux assay: HEK293 wild type cell line counter screen (AID 1920065)
Outline: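 Tox21 10K compounds, 15 concentrations each in triplicate, pin-transferred in DMSO onto dye-loaded cells; kinetic read at 480/540 nm for 3 min, 1 s intervals.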

[4] = p53 small molecule agonists, cell-based qHTS assay with human liver microsomes (AID 1963577);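 note: p53 response element beta-lactamase reporter cells with liver microsomes plus NADPH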
Outline: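 HLM-supplemented p53RE-bla reporter assay: 16 h compound exposure at 37 C, microsomes and NADPH each 0.5 mg/mL final, read by fluorescence intensity.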

[5] = p53 small molecule agonists, cell-based qHTS assay with rat liver microsomes (AID 1963578)
Outline: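 Quantitative HTS of the Tox21 10K library: p53RE-bla cells, rat liver microsomes plus NADPH at 0.5 mg/mL final each, 16 h at 37 C, beta-lactamase fluorescence detection.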

[6] = p53 small molecule agonists, cell-based qHTS assay with human liver microsomes: qHTS cell viability counter screen (AID 1963579); note: nearly all actives have a fitted effect of over 45% in size; note: potency is the fitted concentration of half-maximal effect
Outline: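 Viability of p53RE-bla cells is measured as CellTiter-Glo luminescence following a 16 h, 37 C incubation with compound, liver microsomes from human donors and NADPH.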

[7] = target: 5-hydroxytryptamine receptor 2A (Homo sapiens) (UniProt P28223); assay: 5-hydroxytryptamine receptor 2A (HTR2A) small molecule agonists, cell-based qHTS assay (AID 1963587); note: nearly all actives have a fitted effect of over 30% in size; note: potency is the fitted concentration of half-maximal effect
5-hydroxytryptamine receptor 2A (Homo sapiens), sequence (P28223 whole entry, looked up): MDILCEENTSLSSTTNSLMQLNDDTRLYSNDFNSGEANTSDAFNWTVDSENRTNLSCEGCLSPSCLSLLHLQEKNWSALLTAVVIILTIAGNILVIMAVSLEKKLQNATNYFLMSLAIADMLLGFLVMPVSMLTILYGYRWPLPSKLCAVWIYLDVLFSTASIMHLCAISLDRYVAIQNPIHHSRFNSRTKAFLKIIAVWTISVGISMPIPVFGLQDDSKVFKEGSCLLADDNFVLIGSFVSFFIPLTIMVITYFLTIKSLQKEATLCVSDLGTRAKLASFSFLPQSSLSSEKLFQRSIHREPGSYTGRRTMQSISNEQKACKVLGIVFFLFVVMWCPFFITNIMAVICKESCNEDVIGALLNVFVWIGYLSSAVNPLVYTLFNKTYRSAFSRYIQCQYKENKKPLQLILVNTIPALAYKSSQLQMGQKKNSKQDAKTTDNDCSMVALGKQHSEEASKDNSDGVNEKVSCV
Outline: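 CHO cells stably expressing human HTR2A, plated 18 h, loaded with calcium dye 1 h at 37 C. Agonist mode: compounds added and intracellular calcium fluorescence recorded kinetically for 2 min at 1 sec intervals.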

[8] = target: D(2) dopamine receptor (Homo sapiens) (UniProt P14416); assay: Dopamine D2 receptor (DRD2) small molecule antagonists, cell-based qHTS assay (AID 1963595; active = well fitted inhibition curve with a large enough effect in the signal ratio in the repeat runs, with a control signal flat; the % refers to the signal ratio; note: potency is the fitted concentration of half-maximal effect)
D(2) dopamine receptor (Homo sapiens), sequence (P14416 whole entry, looked up): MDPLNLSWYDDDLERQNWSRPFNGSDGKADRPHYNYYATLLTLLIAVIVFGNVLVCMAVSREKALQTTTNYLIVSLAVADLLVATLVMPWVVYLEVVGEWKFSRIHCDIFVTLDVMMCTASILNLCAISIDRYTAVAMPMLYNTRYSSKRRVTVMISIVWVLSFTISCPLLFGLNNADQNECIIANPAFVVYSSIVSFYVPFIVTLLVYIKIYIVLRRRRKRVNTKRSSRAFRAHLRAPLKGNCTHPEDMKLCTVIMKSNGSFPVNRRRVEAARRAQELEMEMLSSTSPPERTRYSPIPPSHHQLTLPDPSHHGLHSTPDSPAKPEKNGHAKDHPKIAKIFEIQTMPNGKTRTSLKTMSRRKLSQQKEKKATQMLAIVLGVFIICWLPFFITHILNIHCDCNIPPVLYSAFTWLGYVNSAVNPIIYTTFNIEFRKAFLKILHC
Outline: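 Human DRD2 antagonist qHTS measuring cAMP by HTRF. The cells are exposed to compound for 10 min, then to NKH477 (200 nM) and quinpirole (12 nM) for 30 min at RT, with Ro20-1724 (0.1 mM) present throughout.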

[9] = p53 small molecule agonists, cell-based qHTS assay: qHTS cell viability counter screen (AID 1963581); note: nearly all actives have a fitted effect of over 45% in size; note: potency is the fitted concentration of half-maximal effect
Outline: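 ATP content measured by luminescence in HCT-116 p53RE-bla cells treated 16 h at 37 C, same wells as the reporter screen.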

[10] = target: 5-hydroxytryptamine receptor 2A (Homo sapiens) (UniProt P28223); assay: 5-hydroxytryptamine receptor 2A (HTR2A) small molecule antagonists, cell-based qHTS assay (AID 1963586); note: nearly all actives have a fitted effect of over 45% in size; note: potency is the fitted concentration of half-maximal effect
Outline: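 CHO cells stably expressing human HTR2A were plated for 18 h at 37 C, then loaded with calcium dye for 1 h. Compounds were preincubated 5 min at room temperature before DOI (4 nM solution) was added. Kinetic fluorescence was read for 3 min.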

[11] = target: Muscarinic acetylcholine receptor M1 (Homo sapiens) (UniProt P11229); assay: Cholinergic receptor muscarinic 1 (CHRM1) small molecule antagonists, cell-based qHTS assay (AID 1963588); note: nearly all actives have a fitted effect of over 40% in size; note: potency is the fitted concentration of half-maximal effect
Muscarinic acetylcholine receptor M1 (Homo sapiens), sequence (P11229 whole entry, looked up): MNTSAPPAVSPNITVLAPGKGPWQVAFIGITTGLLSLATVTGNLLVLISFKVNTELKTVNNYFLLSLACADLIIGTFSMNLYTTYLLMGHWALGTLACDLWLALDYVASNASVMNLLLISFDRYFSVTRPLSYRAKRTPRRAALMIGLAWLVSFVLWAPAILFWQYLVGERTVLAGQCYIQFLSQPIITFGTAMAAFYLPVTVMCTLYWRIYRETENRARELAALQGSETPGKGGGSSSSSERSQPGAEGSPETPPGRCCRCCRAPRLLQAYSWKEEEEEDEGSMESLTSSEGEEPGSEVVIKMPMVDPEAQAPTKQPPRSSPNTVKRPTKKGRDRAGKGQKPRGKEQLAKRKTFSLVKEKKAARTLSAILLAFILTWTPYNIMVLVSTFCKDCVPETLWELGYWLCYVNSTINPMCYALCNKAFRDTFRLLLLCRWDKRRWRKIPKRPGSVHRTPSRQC
Outline: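 Compounds were tested at 15 concentrations in three independent runs. Dye-loaded CHRM1-CHO cells were exposed 5 min at room temperature before stimulation by acetylcholine added at 50nM. Intracellular calcium was read kinetically on FDSS for 3 min.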

[12] = target: Muscarinic acetylcholine receptor M1 (Homo sapiens) (UniProt P11229); assay: Cholinergic receptor muscarinic 1 (CHRM1) small molecule agonists, cell-based qHTS assay (AID 1963589); note: nearly all actives have a fitted effect of over 35% in size
Outline: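 Homogeneous fluorescence calcium flux, agonist mode. Human M1-expressing CHO cells; compound dosed at 15 concentrations, three independent runs; signal sampled every 1 sec.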

[13] = target: D(2) dopamine receptor (Homo sapiens) (UniProt P14416); assay: Dopamine D2 receptor (DRD2) small molecule agonists, cell-based qHTS assay (AID 1963594); note: nearly all actives have a fitted effect of over 35% in size
Outline: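 HEK293 cells stably expressing human DRD2, pre-treated with PDE inhibitor Ro20-1724 (0.1 mM final) and compound 10 min at room temperature, then stimulated with NKH477 (200nM […]) for 30 min. cAMP read by HTRF (665/620 nm).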

[14] = p53 small molecule agonists, cell-based qHTS assay with rat liver microsomes: qHTS cell viability counter screen (AID 1963580); note: nearly all actives have a fitted effect of over 45% in size
Outline: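 After the beta-lactamase ratio was read, CellTiter-Glo was added to the same wells and luminescence measured at 30 min; cells had been treated 16 h at 37 C with compounds, rat liver microsomes and NADPH (0.5 mg/mL final each).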

[15] = target: Beta-2 adrenergic receptor (Homo sapiens) (UniProt P07550); assay: Adrenergic beta2 receptor (ADRB2) small molecule antagonists, cell-based qHTS assay (AID 1963592); note: nearly all actives have a fitted effect of over 50% in size; note: potency is the fitted concentration of half-maximal effect
Beta-2 adrenergic receptor (Homo sapiens), sequence (P07550 whole entry, looked up): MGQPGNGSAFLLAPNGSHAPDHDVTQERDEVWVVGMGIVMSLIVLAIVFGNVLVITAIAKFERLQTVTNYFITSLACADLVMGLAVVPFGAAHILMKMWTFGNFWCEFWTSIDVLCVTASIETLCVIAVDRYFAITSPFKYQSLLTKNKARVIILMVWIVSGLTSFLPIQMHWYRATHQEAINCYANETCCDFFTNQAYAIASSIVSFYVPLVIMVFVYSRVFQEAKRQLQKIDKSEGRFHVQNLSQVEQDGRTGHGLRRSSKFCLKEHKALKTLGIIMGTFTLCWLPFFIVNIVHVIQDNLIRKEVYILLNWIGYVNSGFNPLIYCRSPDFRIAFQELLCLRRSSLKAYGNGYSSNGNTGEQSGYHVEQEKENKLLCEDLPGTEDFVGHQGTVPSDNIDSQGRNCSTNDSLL
Outline: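 Assay format: CHO-ADRB2 cells, 18-20hr seeding at 37C/5% CO2, then compound plus 1nM isoproterenol agonist mix for 0.5hr RT. Homogeneous time-resolved fluorescence cAMP detection after 1hr, expressed as 665/615 nm ratio.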

[16] = target: Beta-2 adrenergic receptor (Homo sapiens) (UniProt P07550); assay: Adrenergic beta2 receptor (ADRB2) small molecule agonists, cell-based qHTS assay (AID 1963593); note: potency is the fitted concentration of half-maximal effect;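 for activation: CHO cells stably overexpressing human ADRB2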
Outline: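 CHO cells stably over-expressing ADRB2 were plated overnight at 37C, then dosed with compounds plus a stimulation mix containing 100uM IBMX and 25uM Ro-20-1724 for 0.5hr at room temperature. cAMP was measured by HTRF competition, 1hr.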

[17] = p53 small molecule agonists, cell-based qHTS assay (AID 1963582; active = well fitted activation curve with a large enough effect in the signal ratio in the repeat runs, not every such curve was filed as active; the % refers to the signal ratio)
Outline: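 16 h compound exposure (37 C) of p53 response element–bla cells, preceded by 5 h recovery at 37 C/5% CO2; read-out via LiveBLAzer B/G FRET substrate, 2 h RT, fluorescence intensity.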

[18] = cAMP Responsive Elements (CRE) small molecule antagonists, cell-based qHTS assay (AID 1963591; active = well fitted inhibition curve with a large enough effect in the signal ratio in the repeat runs, not every such curve was filed as active; the % refers to the signal ratio)
Outline: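 First, CRE-bla HEK293T cells settled 18 h at 37 C. Next, compound and 0.25 uM final NKH477 were applied for 3 h. Last, LiveBLAzer B/G substrate was loaded for 2 h at room temperature.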

[19] = cAMP Responsive Elements (CRE) small molecule agonists, cell-based qHTS assay (AID 1963590); note: potency is the fitted concentration of half-maximal effect
Outline: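 HEK 293T cells stably bearing CRE-bla were plated at 2,000 cells per well and rested 18 h. Compounds, positive controls or DMSO were added for 3 h at 37 C. LiveBLAzer B/G substrate was then loaded for 2 h at room temperature.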

O=C1C=CC(=O)N1c1ccc(Cc2ccc(N3C(=O)C=CC3=O)cc2)cc1
Potency [1]: 9.69 µM (active)
Potency [2]: inactive
Potency [3]: inactive
Potency [4]: inactive
Potency [5]: inactive
Potency [6]: 16.2 µM (active)
Potency [7]: 43.6 µM (active)
Potency [8]: 4.33 µM (active)

O=[N+]([O-])c1cc(C2CCCCC2)c(O)c([N+](=O)[O-])c1
Potency [1]: 13.6 µM (active)
Potency [2]: inactive
Potency [4]: inactive
Potency [5]: inactive
Potency [6]: 20.4 µM (active)
Potency [9]: 20.4 µM (active)
Potency [10]: inactive
Potency [11]: inactive
Potency [12]: inactive
Potency [13]: inactive
Potency [8]: inactive

CC(=O)SCC(CC(=O)c1ccc(C)cc1)C(=O)O (stereo not drawn)
Potency [1]: inactive
Potency [2]: inactive
Potency [3]: inactive
Potency [6]: inactive
Potency [14]: inactive
Potency [9]: inactive
Potency [10]: inactive
Potency [7]: inactive
Potency [11]: inactive
Potency [12]: inactive
Potency [15]: inactive
Potency [16]: inactive
Potency [13]: inactive
Potency [8]: inactive

Cc1cccc(O)c1N
Potency [1]: 30.9 µM (active)
Potency [2]: inactive
Potency [3]: inactive
Potency [4]: inactive
Potency [5]: inactive
Potency [6]: inactive
Potency [14]: inactive
Potency [17]: inactive
Potency [10]: inactive
Potency [7]: inactive
Potency [11]: inactive
Potency [12]: inactive
Potency [18]: inactive
Potency [15]: inactive
Potency [8]: inactive

CCCCC(CC)COS(=O)(=O)O (stereo not drawn)
Potency [1]: inactive
Potency [2]: inactive
Potency [3]: inactive
Potency [6]: inactive
Potency [14]: inactive
Potency [9]: inactive
Potency [10]: inactive
Potency [7]: inactive
Potency [12]: inactive
Potency [19]: inactive
Potency [15]: inactive
Potency [13]: inactive
Potency [8]: inactive

CC(C)=CCOc1ccc(/C=C/C(=O)c2ccc(OCC=C(C)C)cc2OCC(=O)O)cc1
Potency [1]: 26.6 µM (active)
Potency [2]: inactive
Potency [3]: inactive
Potency [6]: inactive
Potency [14]: inactive
Potency [7]: inactive
Potency [12]: inactive
Potency [15]: inactive
Potency [16]: inactive
Potency [13]: inactive
Potency [8]: inactive

CC(CN(C)C)CN1c2ccccc2CCc2ccccc21 (stereo not drawn)
Potency [1]: inactive
Potency [2]: inactive
Potency [3]: inactive
Potency [4]: inactive
Potency [5]: inactive
Potency [6]: inactive
Potency [14]: inactive
Potency [7]: inactive
Potency [11]: inactive
Potency [12]: inactive
Potency [13]: inactive
Potency [8]: 23.7 µM (active)

CNCCCCOc1ccccc1Cc1ccccc1
Potency [1]: inactive
Potency [2]: inactive
Potency [3]: inactive
Potency [4]: inactive
Potency [5]: inactive
Potency [14]: inactive
Potency [9]: inactive
Potency [17]: inactive
Potency [10]: 0.115 µM (active)
Potency [11]: inactive
Potency [12]: inactive
Potency [19]: inactive
Potency [18]: inactive
Potency [15]: 8.41 µM (active)
Potency [13]: inactive
Potency [8]: inactive

CC(C)=CCNc1ncnc2c1ncn2[C@@H]1O[C@H](CO)[C@@H](O)[C@H]1O
Potency [1]: 7.5 µM (active)
Potency [2]: inactive
Potency [3]: inactive
Potency [4]: inactive
Potency [5]: inactive
Potency [6]: inactive
Potency [14]: inactive
Potency [10]: inactive
Potency [11]: inactive
Potency [12]: inactive
Potency [19]: 11.9 µM (active)
Potency [15]: inactive
Potency [8]: 9.44 µM (active)

CN1CCN(CCC(=O)N2c3ccccc3Sc3ccc(C(F)(F)F)cc32)CC1
Potency [1]: inactive
Potency [2]: inactive
Potency [3]: inactive
Potency [4]: inactive
Potency [5]: inactive
Potency [14]: inactive
Potency [11]: 0.146 µM (active)
Potency [12]: inactive
Potency [15]: 29.8 µM (active)
Potency [13]: inactive
Potency [8]: inactive

O=C(CC(=O)C(F)(F)F)c1ccccc1
Potency [1]: 49.2 µM (active)
Potency [2]: inactive
Potency [3]: inactive
Potency [4]: inactive
Potency [6]: inactive
Potency [9]: inactive
Potency [10]: inactive
Potency [7]: 49.7 µM (active)
Potency [11]: inactive
Potency [12]: inactive
Potency [19]: inactive
Potency [18]: inactive
Potency [16]: 13.9 µM (active)
Potency [13]: inactive
Potency [8]: inactive

CCOc1ccc2nc3cc(N)ccc3c(N)c2c1
Potency [1]: 29.8 µM (active)
Potency [2]: inactive
Potency [3]: inactive
Potency [4]: inactive
Potency [5]: inactive
Potency [14]: inactive
Potency [9]: inactive
Potency [10]: inactive
Potency [7]: inactive
Potency [11]: inactive
Potency [12]: inactive
Potency [15]: inactive
Potency [13]: inactive
Potency [8]: inactive
